Results on one compound are retold here after PubChem BioAssay AID588451 (Broad Institute, 2011).

SMILES strings stand for the structures. Entries with a potency or affinity are not part of this list. Active and inactive are the calls of the source. How the calls were made is not given here.

The target of this assay is Luciferin 4-monooxygenase (Photinus pyralis) (UniProt P08659). Description: firefly luciferase enzyme inhibitors, dose response, biochemical, dry powder samples, plate reader (AID 588451).
Chain of Luciferin 4-monooxygenase (Photinus pyralis) (P08659 whole entry, looked up): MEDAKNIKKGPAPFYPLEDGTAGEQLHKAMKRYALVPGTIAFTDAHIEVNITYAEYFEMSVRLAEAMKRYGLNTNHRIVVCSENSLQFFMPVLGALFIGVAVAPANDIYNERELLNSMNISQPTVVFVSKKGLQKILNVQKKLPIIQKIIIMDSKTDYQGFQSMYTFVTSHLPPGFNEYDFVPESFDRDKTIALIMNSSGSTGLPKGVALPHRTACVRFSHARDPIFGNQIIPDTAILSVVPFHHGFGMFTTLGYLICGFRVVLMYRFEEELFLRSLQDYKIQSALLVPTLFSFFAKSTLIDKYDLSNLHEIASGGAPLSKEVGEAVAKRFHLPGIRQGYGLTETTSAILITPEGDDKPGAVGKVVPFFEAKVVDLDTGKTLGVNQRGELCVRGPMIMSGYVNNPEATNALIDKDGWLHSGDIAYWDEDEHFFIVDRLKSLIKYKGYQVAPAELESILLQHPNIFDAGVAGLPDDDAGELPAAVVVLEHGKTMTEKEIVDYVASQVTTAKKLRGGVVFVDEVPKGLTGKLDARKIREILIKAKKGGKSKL

`Cc1ccc(C(=O)N/N=C/c2ccc([N+](=O)[O-])s2)cc1`: the call was inactive.
